Bioassay records deposited in PubChem BioAssay by National Center for Advancing Translational Sciences (NCATS).
Rows were chosen to be rich in hits. Some 5.7% of all compounds tested hit in one or more screens of this group.
Gal4-VP16 FLuc – Gal4-VP16 reporter inhibition counter-screen; Drosophila S2 Gal4-VP16 UAS-luciferase, luminescence, 20 h; AID 2546; actives 3.5% (n = 310,000); Potency, µM (doses to about 53.6 µM), inactives show at the top dose activity, negative = inhibition, hits mostly inhibitors;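 also: Gal4-VP16 expression switched on by copper sulfate through the metallothionein promoter; nearly all actives have a fitted effect of over 50% in size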
NPSR antag – neuropeptide S receptor (human) antagonism, cAMP. Q6W5P4. CHO-NPSR cells, cAMP TR-FRET, antagonist mode. Potency, µM (doses to about 38.3 µM), for the others: top-dose activity change, negative = inhibition, usual class: inhibitors. actives 1% (n = 220,000); also: nearly all actives have a fitted effect of over 50% in size
B2AR arrestin – recruits beta-arrestin to the human beta2-adrenergic receptor; beta-arrestin recruitment to beta2AR, cell-based reporter; Potency, µM (titrated, usually from 46.1 µM), for the others: top-dose activation, hits mostly activators; actives 0.02% (n = 330,000);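 also: 0% = DMSO controls and full agonism = EC100 isoproterenol or metaproterenol; nearly all actives have a fitted effect of over 65% in size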
RORgamma inh – ROR gamma (mouse) transcription inhibition. P51450. Drosophila S2 Gal4-RORgamma UAS-luciferase reporter, 20 h. Potency, µM (series often up to 53.6 µM), for the others: top-dose activity change, negative = inhibition, most hits filed as inhibitors. actives 5.4% (n = 310,000). AID 2551; also: nearly all actives have a fitted effect of over 60% in size
Target sequence (P51450 whole entry, looked up, the tested form may be a part): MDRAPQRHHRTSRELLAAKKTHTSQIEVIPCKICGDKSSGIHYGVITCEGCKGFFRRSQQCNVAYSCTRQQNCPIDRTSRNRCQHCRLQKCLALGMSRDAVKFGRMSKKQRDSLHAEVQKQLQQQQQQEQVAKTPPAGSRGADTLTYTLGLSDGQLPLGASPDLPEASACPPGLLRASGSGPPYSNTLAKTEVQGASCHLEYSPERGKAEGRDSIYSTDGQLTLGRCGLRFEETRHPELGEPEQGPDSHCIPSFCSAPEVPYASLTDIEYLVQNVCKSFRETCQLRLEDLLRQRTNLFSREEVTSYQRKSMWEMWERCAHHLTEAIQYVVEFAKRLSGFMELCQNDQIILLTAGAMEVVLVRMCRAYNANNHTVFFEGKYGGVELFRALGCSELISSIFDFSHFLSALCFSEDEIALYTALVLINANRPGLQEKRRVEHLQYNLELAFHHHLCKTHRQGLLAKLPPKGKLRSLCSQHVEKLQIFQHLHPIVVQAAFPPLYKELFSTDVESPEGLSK
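A Gal4/UAS one-hybrid system in insect cells: metallothionein-promoter Gal4–ROR gamma fusion plus Photinus luciferase reporter. Copper sulfate 700 uM final, 20 hr ambient incubation, luminescent detection after 10 min with reagent.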
Active calls of the source: *; ? = inconclusive; · = no result given; ! = not confirmed by another sample; [ ] = dose if it differs, or a comment. Calls follow the shape of the dose curve; as a rule, active = well fitted curve in the direction sought with a large enough effect; inconclusive = small, poorly fitted or top-dose-only effect, or another doubt; inactive = no such curve, though single readings can be large; an effect the other way counts as inactive or inconclusive. Unless noted, % is scaled to controls: 0 for no effect and ±100 for the full control effect; potency is read from the fitted curve at half-maximal effect.

SMILES	Gal4-VP16 FLuc	NPSR antag	B2AR arrestin	RORgamma inh
COC(=O)c1ccc(NC(=S)NC2CC2)cc1	27%	-18%	0%	?
Cc1ccc(S(=O)(=O)/N=C/c2c(O)ccc3ccccc23)cc1	?	·	0%	18µM*
CCOC(=O)c1c(NC(=S)NCc2ccccc2)sc2c1CCN(C(=O)OCC)C2	4.5µM*	?	0%	2µM*
COc1cccc(C(=O)Nn2cnnc2)c1OC	-12%	·	-1%	-33%[1.91 µM]
O=C(/C=C/c1ccc(Br)cc1)NC(=S)N1CCOCC1	0.4µM*	39%	1%	0.71µM*
O=C(Nc1nc2c(s1)CCCC2)c1ccc(N2C(=O)CCC2=O)cc1	15%	·	0%	?
O=C(N/N=C/c1cn(-c2ccccc2)nc1-c1ccccc1)c1ccco1	10µM*	?	0%	6.3µM*
O=C1C(Nc2ccccc2)=C(N2CCCCC2)C(=O)c2ccccc21	6%	8%[46.1 µM]	0%	40%
COc1ccc(C(=O)/C=C/c2ccsc2)cc1CSCC(=O)O	10µM*	·	0%	10µM*
COc1ccc(C2/C=C\CN(C(=O)C3CC3)C(Cc3ccccc3)C(=O)N2Cc2ccc(F)cc2)cc1 (stereo not given)	?	·	·	10µM*
CCn1c(SCC(=O)Nc2ncc(C(F)(F)F)cc2Cl)nnc1-c1ccccc1	?	12%	-1%	28%
O=C(c1ccc(=O)[nH]n1)N1CCN(S(=O)(=O)c2ccc(C(F)(F)F)cc2)CC1	·	·	0%	·
Cc1ccc2oc(=O)c3c4cc(O)c(O)cc4oc3c2c1	-15%	·	·	?
NS(=O)(=O)c1ccc(NC(=S)N2CCc3ccccc32)cc1	5%	·	-1%	8%
O=C(Cc1ccc([N+](=O)[O-])cc1)N1N=C(c2ccncc2)CC1(O)C(F)(F)F (stereo not given)	-4%	-10%	0%	-18%
O=C(Nc1ccncc1)c1ccc2ccccc2c1	-27%	-16%	0%	22%
Cc1ccc(-n2[nH]c(C)c(/C=N/NC(=O)c3ccc(O)cc3O)c2=O)cc1	7.1µM*	·	0%	2.5µM*
CCC(C)NC(=S)Nc1ccc2nc(N3CCOCC3)cc(C)c2c1 (stereo not given)	?	·	-1%	10µM*
CCN1CCN(CCNC(=O)c2ccc3c(c2)N(Cc2ccc(F)cc2)C(=O)/C(=C/c2ccccc2)S3)CC1	?	-39%	0%	16µM*
Cc1cccc(NC(=S)NC(=O)C2CC2)c1	?	·	?	7.9µM*
Clc1ccc(-c2nc(-c3ccccn3)no2)cc1Cl	-20%	0%[46.1 µM]	0%	-31%
Cc1ccccc1-c1n[nH]c(=S)n1/N=C/c1c(C)nn(-c2ccccc2)c1C	?	-28%	0%	4.5µM*
COc1ccc(C(=O)N/N=C(\C)c2ccccn2)cc1OC	0.56µM*	·	4%	0.35µM*
S=C(NCCCc1ccccc1)NCc1ccccc1	11µM*	·	0%	6.3µM*
CN(C)CCCN(C(=O)CCS(=O)(=O)c1ccccc1)c1nc2cc3c(cc2s1)OCO3	16µM*	·	-1%	11µM*
SMILES	Gal4-VP16 FLuc	NPSR antag	B2AR arrestin	RORgamma inh
O=C(CCl)N1c2ccccc2SCC1c1ccccc1 (stereo not given)	14µM*	·	0%	11µM*
Cc1cccc(-n2nc3c(c2NC(=O)c2ccc(Br)o2)CSC3)c1	16%	-15%[46.1 µM]	0%	3.2µM*
O=C(CC1OC(=O)c2ccccc21)Nc1cccc(S(=O)(=O)N2CCCCCC2)c1 (stereo not given)	6%	·	0%	8%
c1ccc2oc(C3=NNC(=NC4CC4)SC3)cc2c1	11µM*	-15%	0%	3.5µM*
COC(=O)c1cccc(NC(=S)N2CCCCC2)c1	-22%	14%	-1%	18%
Cc1[nH]n(-c2ccccc2)c(=S)c1C=Nc1cccc([N+](=O)[O-])c1	7.1µM*	-8%[46.1 µM]	0%	1.8µM*
NNC(=O)c1ccc(O)cc1O	3.2µM*	6%	0%	1.3µM*
CC(C)n1c(Nc2ccccc2)nc2ccccc21	-9%	-4%[46.1 µM]	1%	?
Cc1cc(NC(=O)CCSc2ccc(Cl)cc2)no1	0%	0%	0%	24%
COc1ccccc1C(=O)NCCNc1ccc([N+](=O)[O-])cc1Cl	2%	·	0%	?
CCCC(=O)NC(c1ccc(Cl)cc1)c1ccc2cccnc2c1O (stereo not given)	2.8µM*	·	0%	2.2µM*
Fc1ccc(/C=N/NC(=S)Nc2ccc(Cl)cc2Cl)cc1	?	-14%	0%	?
O=C(Nc1ccccc1C(=O)N/N=C/c1ccncc1)c1ccccc1	?	-15%	0%	8.9µM*
COc1c(-c2ccc(O)c(O)c2)oc2cc(O)cc(O)c2c1=O	11µM*!	-35%	?	?
COc1cccc(-c2ccc3ncnc(N(C)C)c3c2)c1	16%	·	·	-33%
COc1ccc(-c2nc3cnc(N4CCN(C)CC4)nc3n(-c3ccc(OC)cc3)c2=O)cc1	-5%	·	·	-38%
Cc1ccc2nc(-c3ccc(NC(=O)C4CCCO4)cc3)[nH]c2c1 (stereo not given)	7.1µM*	-13%[46.1 µM]	0%	6.3µM*
Cc1nn(C)c2nc(NNC(=O)Nc3cc(Cl)nc(Cl)c3)cc(C(C)C)c12	16µM*	·	·	-18%
CCCn1nc(C(=O)Nc2nc3ccccc3[nH]2)c2ccccc2c1=O	20µM*	2%	-1%	13µM*
CCN(CC)C(=O)[C@H]1CC(CC(=O)NCCN2CCOCC2)C(=O)N2CCc3c([nH]c4ccccc34)[C@]12C (stereo not given in full)	·	·	1%	·
COc1cc(NC(=S)N2CCN(Cc3ccccc3)CC2)cc(OC)c1	?	-2%[46.1 µM]	0%	?
CCOc1ccc(CN2CCC(Cc3ccccc3)CC2)cc1	-5%	·	0%	-29%
CCNC(=S)NNC(=O)c1cccnc1	-5%	-2%[46.1 µM]	0%	-2%
Cc1nc(-c2ccc(C(=O)Nc3ccccc3F)cc2)cs1	8.9µM*	-3%	0%	8.9µM*
CN(C)c1ccc(C(=O)Nc2nnc(-c3ccc(Cl)cc3)o2)cc1	0.5µM*	-4%[46.1 µM]	0%	0.5µM*
NN(Cc1ccccc1)C(=S)Nc1ccc(Cl)c(Cl)c1	?	·	0%	11µM*
COCCCNC1=C(Cl)C(=O)c2ccccc2C1=O	-18%	?	0%	-28%
CCCCN(C(=O)CSCC(=O)Nc1ccc(OC)cc1)c1c(N)n(Cc2ccccc2)c(=O)[nH]c1=O	·	·	-2%	·
Cc1ccc2nc(N/N=C/c3ccco3)cc(C)c2c1	?	20%	0%	6.3µM*
C/C(=N/NC(=O)c1cc(C2CC2)[nH]n1)c1cccs1	10µM*	-7%[46.1 µM]	0%	11µM*
